Laboratory results reported in PubChem BioAssay.
Activity calls are given as the source filed them.

Experiments:
[1] = binders of probe aFSTL3 on microarray, primary screen, stem cell growth factor project, biochemical, small-molecule microarray, fluorescence 635/667 (AID 1064); settings: higher = more signal;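 also: measures binding of the biotinylated anti-FSTL3 antibody to printed compounds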
[2] = binders from COS7 lysate, DM2A8 probe, primary screen, torsin A project, cell lysate, small-molecule microarray, fluorescence 635/667 (AID 1065); settings: higher = more signal, COS7 lysate expressing mutant human TOR1A
[3] = binders of probe aFGF2 on microarray, primary screen, stem cell growth factor project, biochemical, small-molecule microarray, fluorescence 635/667 (AID 1067); settings: higher = more signal;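 also: measures binding of biotinylated aFGF2 protein to printed compounds on slides; z-score merges feature fluorescence and signal-to-noise across triplicate slides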
[4] = binders of probe aFGF10 on microarray, primary screen, stem cell growth factor project, biochemical, small-molecule microarray, fluorescence 635/667 (AID 1071); settings: higher = more signal;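 also: score merges 667 nm spot intensity and signal to noise from triplicate slides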
[5] = molecular target: Neurogenic locus notch homolog protein 2 (Homo sapiens) (UniProt Q04721); experiment: Notch2 binders on small-molecule microarrays, primary screen, biochemical, small-molecule microarray, 635 nm fluorescence, stem cell growth factors (AID 1073); settings: Notch2 binding, higher = more signal
[6] = molecular target: Pro-neuregulin-1, membrane-bound isoform (Homo sapiens) (UniProt Q02297); experiment: NRG1 binders on small-molecule microarrays, primary screen, psychiatric disease protein project, biochemical, small-molecule microarray, fluorescence 635/667 (AID 1075); settings: NRG1 binding, 635 nm fluorescence, higher = more signal;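 also: score combines 667 nm spot fluorescence with signal to noise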
[7] = system: Neuregulin-1 EGF-like domain; experiment: binders of neuregulin-1 EGF-like domain, primary screen, biochemical, small-molecule microarray, 635 nm fluorescence (AID 1081); settings: small-molecule microarray binding, higher = more signal;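 also: binding of the protein to compounds printed on small-molecule microarray slides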
[8] = FRG1 promoter luciferase signal modulators, primary screen, FRG1 inhibition for FSHD, cell-based, C2C12 myotubes, firefly/Renilla luciferase, luminescence (AID 1084); settings: higher = more signal, called active from +8 up or from −8 down
[9] = binders of probe aFST on microarray, primary screen, stem cell growth factor project, biochemical, small-molecule microarray, fluorescence 635/667 (AID 1086); settings: higher = more signal;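 also: score merges 667 nm fluorescence with signal-to-noise of each printed compound spot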
[10] = binders of probe aHhip on microarray, primary screen, stem cell growth factor project, biochemical, small-molecule microarray, fluorescence 635/667 (AID 1087); settings: higher = more signal;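 also: score merges spot fluorescence at 667nm with spot signal to noise ratio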

Pro-neuregulin-1, membrane-bound isoform (Homo sapiens), sequence (Q02297 whole entry, looked up, the tested form may be a part, canonical isoform): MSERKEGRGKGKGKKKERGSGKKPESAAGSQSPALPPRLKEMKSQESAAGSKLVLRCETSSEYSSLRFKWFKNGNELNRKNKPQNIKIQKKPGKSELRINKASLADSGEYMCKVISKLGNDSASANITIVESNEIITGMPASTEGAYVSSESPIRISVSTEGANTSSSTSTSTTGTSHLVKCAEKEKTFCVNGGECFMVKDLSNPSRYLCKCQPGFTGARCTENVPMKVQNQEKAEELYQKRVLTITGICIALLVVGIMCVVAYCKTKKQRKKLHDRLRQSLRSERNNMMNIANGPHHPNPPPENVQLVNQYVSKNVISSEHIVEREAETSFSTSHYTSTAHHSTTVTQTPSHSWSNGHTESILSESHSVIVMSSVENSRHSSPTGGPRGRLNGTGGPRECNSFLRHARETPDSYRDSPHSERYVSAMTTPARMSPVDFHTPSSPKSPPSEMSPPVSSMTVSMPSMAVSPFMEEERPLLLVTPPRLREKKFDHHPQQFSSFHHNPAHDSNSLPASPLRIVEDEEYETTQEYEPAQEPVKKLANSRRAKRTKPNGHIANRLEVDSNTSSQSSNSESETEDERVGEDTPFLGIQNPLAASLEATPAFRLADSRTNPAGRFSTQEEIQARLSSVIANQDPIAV
Neurogenic locus notch homolog protein 2 (Homo sapiens), sequence (Q04721 whole entry, looked up, canonical isoform): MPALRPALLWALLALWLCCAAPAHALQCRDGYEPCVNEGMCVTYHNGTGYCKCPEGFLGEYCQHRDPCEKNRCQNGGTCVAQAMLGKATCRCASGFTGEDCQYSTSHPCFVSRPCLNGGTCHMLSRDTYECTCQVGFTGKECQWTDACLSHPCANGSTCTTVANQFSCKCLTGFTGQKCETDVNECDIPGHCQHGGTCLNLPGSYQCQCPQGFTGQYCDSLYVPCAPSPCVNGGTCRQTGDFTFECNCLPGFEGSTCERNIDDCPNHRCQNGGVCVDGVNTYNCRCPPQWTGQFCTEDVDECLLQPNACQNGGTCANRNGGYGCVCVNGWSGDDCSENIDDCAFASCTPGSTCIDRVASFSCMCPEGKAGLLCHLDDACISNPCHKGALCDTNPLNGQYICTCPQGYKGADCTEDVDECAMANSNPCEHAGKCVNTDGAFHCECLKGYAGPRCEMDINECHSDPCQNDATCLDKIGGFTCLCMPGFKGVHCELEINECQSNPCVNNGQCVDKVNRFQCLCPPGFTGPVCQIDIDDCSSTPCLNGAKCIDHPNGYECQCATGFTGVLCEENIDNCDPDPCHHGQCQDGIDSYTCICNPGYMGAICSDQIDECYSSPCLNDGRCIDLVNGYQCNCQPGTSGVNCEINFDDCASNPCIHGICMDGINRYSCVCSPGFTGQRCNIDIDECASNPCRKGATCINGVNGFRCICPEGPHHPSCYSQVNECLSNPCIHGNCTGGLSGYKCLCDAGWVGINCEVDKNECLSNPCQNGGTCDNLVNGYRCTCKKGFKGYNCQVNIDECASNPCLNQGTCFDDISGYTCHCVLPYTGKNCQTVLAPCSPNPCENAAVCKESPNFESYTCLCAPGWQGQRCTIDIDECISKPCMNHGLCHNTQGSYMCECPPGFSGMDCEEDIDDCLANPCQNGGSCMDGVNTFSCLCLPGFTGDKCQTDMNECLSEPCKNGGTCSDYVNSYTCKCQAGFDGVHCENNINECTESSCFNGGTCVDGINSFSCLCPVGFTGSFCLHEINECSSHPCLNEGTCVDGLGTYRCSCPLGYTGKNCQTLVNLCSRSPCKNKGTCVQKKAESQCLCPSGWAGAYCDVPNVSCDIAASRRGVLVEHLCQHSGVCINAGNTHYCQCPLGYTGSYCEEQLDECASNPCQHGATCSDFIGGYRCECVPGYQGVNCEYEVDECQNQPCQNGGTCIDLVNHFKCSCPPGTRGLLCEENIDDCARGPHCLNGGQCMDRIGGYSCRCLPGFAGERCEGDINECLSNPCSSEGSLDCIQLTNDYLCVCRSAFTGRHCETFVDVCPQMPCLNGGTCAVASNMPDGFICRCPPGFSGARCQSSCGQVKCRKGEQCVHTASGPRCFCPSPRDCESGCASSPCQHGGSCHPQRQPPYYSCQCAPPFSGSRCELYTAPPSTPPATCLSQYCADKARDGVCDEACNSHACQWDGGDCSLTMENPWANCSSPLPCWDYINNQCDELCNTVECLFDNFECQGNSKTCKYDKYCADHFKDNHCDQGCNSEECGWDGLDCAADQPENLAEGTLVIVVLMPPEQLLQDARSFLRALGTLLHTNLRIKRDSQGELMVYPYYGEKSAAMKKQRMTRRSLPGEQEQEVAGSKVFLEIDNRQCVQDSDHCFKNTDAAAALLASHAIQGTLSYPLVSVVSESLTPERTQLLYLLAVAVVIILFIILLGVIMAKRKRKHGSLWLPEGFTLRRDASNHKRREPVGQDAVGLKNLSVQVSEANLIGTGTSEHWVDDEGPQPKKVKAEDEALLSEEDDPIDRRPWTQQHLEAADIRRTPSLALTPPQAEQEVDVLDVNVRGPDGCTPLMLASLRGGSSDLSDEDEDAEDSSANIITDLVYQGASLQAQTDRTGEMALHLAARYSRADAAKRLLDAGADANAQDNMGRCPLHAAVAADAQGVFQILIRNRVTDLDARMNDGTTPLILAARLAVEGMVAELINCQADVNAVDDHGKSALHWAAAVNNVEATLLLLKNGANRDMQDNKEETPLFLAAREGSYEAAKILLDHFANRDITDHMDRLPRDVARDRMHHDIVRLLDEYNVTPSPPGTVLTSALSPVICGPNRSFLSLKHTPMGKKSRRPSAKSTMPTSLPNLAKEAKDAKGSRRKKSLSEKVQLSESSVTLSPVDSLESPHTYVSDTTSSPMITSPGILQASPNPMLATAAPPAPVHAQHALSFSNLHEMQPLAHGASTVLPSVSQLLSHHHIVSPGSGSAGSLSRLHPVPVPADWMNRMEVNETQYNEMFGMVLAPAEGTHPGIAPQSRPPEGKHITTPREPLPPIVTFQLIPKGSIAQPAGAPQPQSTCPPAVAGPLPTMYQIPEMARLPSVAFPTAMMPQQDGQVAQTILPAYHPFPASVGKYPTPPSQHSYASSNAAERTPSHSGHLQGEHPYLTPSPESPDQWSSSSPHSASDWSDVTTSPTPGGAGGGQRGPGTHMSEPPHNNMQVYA

Row | SMILES | composite z-score [1] | composite z-score [2] | composite z-score [3] | composite z-score [4] | composite z-score [5] | composite z-score [6] | composite z-score [7] | z-score [8] | composite z-score [9] | composite z-score [10]
1 | COc1cc(C(O)C2C=CC3C(=O)NC(=O)C3N2Nc2ccc(Cl)cc2Cl)cc(OC)c1OC (stereo not given) | 0.223 | -1.1 | 0.0461 | 0.476 | 1.63 | 1.72 | 1.21 | 1.15 (inactive) | 1.7 | 0.203
2 | O=C1c2ccccc2[C@](Cc2ccccc2I)(C(=O)NCC(F)(F)F)[C@H](c2ccc(CO)cc2)N1Cc1ccccc1 | -0.213 | -0.0086 | 0.0363 | 0.15 | 1.39 | 1.12 | 1.21 | -0.508 (inactive) | 0.585 | 0.0734
3 | CCCNC(=O)[C@@H]1c2ccccc2C(=O)N(CC23CC4CC(CC(C4)C2)C3)[C@H]1c1ccc(CO)cc1 | -0.371 | -0.101 | -0.0588 | 0.618 | 1.56 | 1.3 | 1.26 | -2.41 (inactive) | 1.3 | 0.0373
4 | N#Cc1ccc(NN2C(C(O)c3ccco3)C=CC3C(=O)N(c4ccccc4)C(=O)C32)cc1 (stereo not given) | 0.188 | -0.0615 | -0.0133 | 0.758 | 0.54 | 0.989 | 0.754 | 0.768 (inactive) | 0.39 | -0.249
5 | O=C1O[C@H](c2ccccc2)[C@H](c2ccccc2)N2[C@H]1[C@@H](C(=O)N1CCCCCCC1)[C@]1(C(=O)Nc3ccccc31)[C@H]2c1ccc(O)cc1 | 4.2 | 2.71 | 1.1 | 1.61 | 1.83 | 2.55 | 1.37 | 0.168 (inactive) | 3.92 | 4.73
6 | Cc1ccc(N2C(=O)c3ccccc3[C@](C)(C(=O)NC(C)C)[C@@H]2c2ccc(CO)cc2)nc1 | 1.57 | -1.06 | -0.254 | -1.11 | -1.61 | -1.55 | 0.787 | -0.0923 (inactive) | -0.927 | 0.119
7 | COc1ccccc1CN1C(=O)c2ccccc2[C@@]2(Cc3ccccc3N(C3CC3)C2=O)[C@@H]1c1ccc(CO)cc1 | -0.262 | -0.804 | -0.107 | 0.0106 | -0.461 | 0.937 | -0.0422 | -0.223 (inactive) | 0.0845 | -0.164
8 | COCC(=C=CC[C@@H](O)c1ccccc1OCCO)C[C@@H](O)c1ccccn1 | -0.304 | 0.663 | -0.0775 | 0.159 | 0.12 | 1.21 | 1.2 | -0.0964 (inactive) | -0.0376 | 0.0156
9 | CC(C)C[C@@H]1NC(=O)[C@@]23C(=O)N[C@@H](Cc4ccccc4)C2[C@H](C)[C@@]2(C)O[C@H]2C3/C=C/C/C=C\CNC(=O)[C@@H]2CCCN2C1=O (stereo not given in full) | -0.566 | 0.0462 | -0.106 | -0.0448 | -0.385 | -0.492 | -0.378 | 2.09 (inactive) | 0.0833 | -0.0994
10 | O=C1C2C=CC(C(O)c3ccccn3)N(Nc3ccccc3)C2C(=O)N1c1ccccc1 (stereo not given) | -0.205 | -1.39 | -0.105 | 0.356 | 0.177 | 1.65 | 1.03 | 1.29 (inactive) | 0.338 | -0.0003
11 | COC(=O)[C@@]1(Cc2ccc(OC)cc2)[C@H]2c3cc(C(=O)N(C)C)n(Cc4cc(C)n(C)n4)c3C[C@H]2CN1C(=O)c1ccccc1 | 0.223 | 0.221 | 0.468 | 1.26 | 1.33 | 1.92 | 1.31 | 2 (inactive) | 0.732 | 0.309
12 | NC(=O)NCC#Cc1ccc2c(c1)[C@]1(C(=O)N2)[C@H](c2ccc(O)cc2)N2[C@H](c3ccccc3)[C@H](c3ccccc3)OC(=O)[C@H]2[C@@H]1C(=O)NC[C@H](O)c1ccccc1 | 1.38 | -1.23 | -0.132 | -1.17 | -1.17 | 0.831 | -0.18 | -0.0208 (inactive) | -0.268 | 0.172
13 | N#Cc1ccc(NN2C(C(O)c3ccccc3)C=CC3C(=O)N(c4ccccc4)C(=O)C32)cc1 (stereo not given) | 0.0243 | -0.0347 | 0.111 | 0.379 | 0.639 | 1.15 | 1.09 | 0.474 (inactive) | 0.64 | -0.151
14 | C=CCOc1ccc([C@@H]2CC=C(C(=O)OCC)[C@H](c3cccc(Br)c3)N2S(=O)(=O)c2ccc(C)cc2)cc1 | 0.474 | -0.229 | -0.0901 | -0.0763 | -0.672 | 0.866 | 0.0455 | -4.03 (inactive) | 0.176 | -0.3
15 | COCCCNC(=O)[C@@]1(Cc2ccccc2I)c2ccccc2C(=O)N(Cc2ccccc2Cl)[C@H]1c1ccc(CO)cc1 | -0.196 | 0.229 | -0.0686 | 0.293 | 0.153 | 1.3 | 1.13 | -1.21 (inactive) | -0.211 | -0.156
16 | [N-]=[N+]=NCc1ccccc1[C@H]1OC(c2ccc(OCCCO)cc2)=N[C@@]1(Cc1ccccc1)C(N)=O | 0.712 | 0.163 | 0.0138 | 0.68 | 1.05 | 1.36 | 1.1 | 2.79 (inactive) | 1.24 | 0.0623
